High-throughput results (PubChem BioAssay)
Only a selection was taken, and hits are over-represented in it overall.
Tgondii IFNg: T. gondii growth inhibition with IFN-gamma, primary screen, cell-based; Toxoplasma gondii growth in IFN-gamma-treated host cells; active compounds read low; activity change, negative = inhibition, % (concentration not given with the values); hit rate 3.8% among 69,000; AID 1259416, 2018; in the data active means activity change below about -70%, passing the limit was not always enough;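 further: host cells are HeLa cells infected with Toxoplasma gondii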
Numbers without * were called inactive; ! = a repeat was not active.

How did Cc1ccc(-c2ccccc2NC(=O)CS(=O)CC(=O)Nc2ccc(C)c(Cl)c2)o1 (centres undefined) do in these assays?
Tgondii IFNg: 33.1

Results for CC(C)Oc1ccc(NC(=O)c2cc(-c3cnc(-c4cccnc4)nc3)cn2C)cc1 ?
Tgondii IFNg: -17.5

How did CCc1nc2cc(NC(=O)COc3ccccc3-c3nc(C)no3)ccc2n1CC do in these assays?
Tgondii IFNg: -74.5*

Results for CCOc1ccc(S(=O)(=O)N2CCC3(CC2)Nc2ccccc2-n2cccc23)cc1 ?
Tgondii IFNg: 1.1

Results for CN1C(Cn2cccn2)CC2CN(C(=O)C3CCOC3)CCC21 (centres undefined) ?
Tgondii IFNg: 19.4

How did C=CCn1c(=S)sc2c(N3CCN(c4ccccc4)CC3)ncnc21 do in these assays?
Tgondii IFNg: -20.2

Results for O=C(NCc1ccc(N2CCCC2=O)cc1)c1cccc(Cl)c1 ?
Tgondii IFNg: -3.0

What do the screens show for `Cc1nc(-c2ccccc2)sc1CCNC(=O)C(=O)Nc1cccc(Cl)c1`?
Tgondii IFNg: 165.1

Results for CCOc1ccc(NC(=O)N2CCC3(CC2)c2cccn2-c2ccc(C)cc2N3CC)cc1 ?
Tgondii IFNg: 155.6

How did CCOc1ccc(C(=O)NCCc2sc(-c3ccc(Cl)cc3)nc2C)cc1 do in these assays?
Tgondii IFNg: -81.9*

Results for O=C(Nc1ccc(Sc2cccs2)cc1)c1ccc(Cl)cc1 ?
Tgondii IFNg: -62.2

What do the screens show for `O=C(O)c1cccnc1CN1CCCC(c2ccccc2)CC1` (centres undefined)?
Tgondii IFNg: 3.4

Results for O=C(Cc1ccc(F)cc1)NCCc1csc(-c2ccc(F)cc2)n1 ?
Tgondii IFNg: 30.4

How did NCCc1cc2nc(-c3ccncc3)ccn2n1 do in these assays?
Tgondii IFNg: -4.6

Results for Cc1onc(-c2ccccc2)c1CNC(=O)C1CCN(c2nccc(C(F)(F)F)n2)CC1 ?
Tgondii IFNg: -66.2

What do the screens show for `CC(C)(C)NC(=O)CCN1CCOCC1`?
Tgondii IFNg: 11.7

What do the screens show for `COc1ccccc1C(CCNS(=O)(=O)c1ccccc1)c1ccc2c(c1)OCO2` (centres undefined)?
Tgondii IFNg: -74.7*

How did CCOC(=O)N1CCC2(CC1)OC(=O)C(C)=C2C(=O)NCc1cccs1 do in these assays?
Tgondii IFNg: -15.1

How did COC(=O)c1c(NCc2cccc(OC)c2)c2cc(Cl)ccc2[nH]c1=O do in these assays?
Tgondii IFNg: -114.1*

How did CN(Cc1ccccc1)C1CCN(C(=O)c2cscn2)C(C(=O)O)C1 (centres undefined) do in these assays?
Tgondii IFNg: -48.1

What do the screens show for `CCOc1cccc(C2c3[nH]c4ccccc4c3CCN2C(=O)c2ccc(F)cc2)c1` (centres undefined)?
Tgondii IFNg: -98.2*

Results for CCOc1cc(CCC(=O)N2CCCc3c(Cl)cc(Cl)c(O)c32)on1 ?
Tgondii IFNg: -87.4*

How did CCC(=O)Nc1cc(Cl)ccc1C(=O)N1C[C@H](OC(C)C)[C@@H](O)C1 do in these assays?
Tgondii IFNg: -30.7

What do the screens show for `Cc1cnc(CNCC(=O)Nc2cnccn2)cn1`?
Tgondii IFNg: -46.3

How did O=C(CCN1CCCO1)N1CCOc2c(O)cc(-c3cccnc3)cc2C1 do in these assays?
Tgondii IFNg: 4.7

How did Cc1cccc(C(N)c2nccn2C)c1 (centres undefined) do in these assays?
Tgondii IFNg: -0.2

Results for O=c1cc(-c2cccs2)oc2c1ccc1ccccc12 ?
Tgondii IFNg: 17.7

Results for Fc1cnc(NC2COC3(CCCN(CC4CCOCC4)C3)C2)nc1 (centres undefined) ?
Tgondii IFNg: -1.7

How did COc1ccc(-c2nnc(-c3nc(Nc4ccc(NC(C)=O)cc4)c4ccccc4n3)o2)cc1 do in these assays?
Tgondii IFNg: 373.0

What do the screens show for `CN(C)c1ccc(C(=O)NCc2cccnc2)cc1`?
Tgondii IFNg: -4.1

How did Cc1cc(C2CCC2)nc(N2CCc3nc(N)sc3C2)n1 do in these assays?
Tgondii IFNg: -29.4

How did CCOC(=O)c1nc(NCc2ccc3c(c2)OCO3)c2ccccc2n1 do in these assays?
Tgondii IFNg: 9.2

Results for O=C(c1ccncc1)N1CCc2c([nH]c3ccccc23)C1c1ccccc1 (centres undefined) ?
Tgondii IFNg: 337.0

How did Cc1nc2ccc(C(=O)O)cc2nc1C do in these assays?
Tgondii IFNg: 6.1

What do the screens show for `O=c1[nH]c(=O)n([C@H]2C[C@H](O)[C@@H](CO)O2)cc1I`?
Tgondii IFNg: 21.2

How did CC(C)c1cc(C(=O)N2CCCC(c3[nH]ncc3-c3ccccc3)C2)on1 (centres undefined) do in these assays?
Tgondii IFNg: -3.5

How did Cn1nnc2c1C(COCC1CC1)CN(Cc1cccnc1)C2 (centres undefined) do in these assays?
Tgondii IFNg: -35.9

What do the screens show for `COc1nccc(-c2c(-c3ccc(F)cc3)ncn2C2CCC(O)CC2)n1` (centres undefined)?
Tgondii IFNg: -79.2*

How did Cc1cc(C(=O)NCC2COc3ccccc3O2)nn1C (centres undefined) do in these assays?
Tgondii IFNg: 41.9

Results for COc1cccc(CC(=O)N2CCn3cnc(COCC4CC4)c3C2)c1 ?
Tgondii IFNg: 37.9

How did O=C(NCCc1csc(-c2ccc(F)cc2)n1)c1ccc(F)c(F)c1 do in these assays?
Tgondii IFNg: -27.6

What do the screens show for `Cc1c(-c2ccc(O)cc2)n(Cc2ccc(OCCN3CCCCCC3)cc2)c2ccc(O)cc12`?
Tgondii IFNg: -76.1*

What do the screens show for `Cc1onc(-c2ccccc2Cl)c1C(=O)Nc1sc2c(c1C#N)CCC2`?
Tgondii IFNg: 42.0

What do the screens show for `Cc1c(C(=O)Cn2ccnc2)sc2ccc(Cl)cc12`?
Tgondii IFNg: -18.2

Results for CCN1c2cc(C)ccc2-n2cccc2C12CCN(S(=O)(=O)c1ccc(C)cc1)CC2 ?
Tgondii IFNg: -85.6*

What do the screens show for `CCOC(=O)C1CCN(C(=O)c2nc(-c3ccc(Cl)cc3)n3c2CCCCC3)CC1`?
Tgondii IFNg: -69.2

What do the screens show for `CC1CCN(S(=O)(=O)c2ccc3c(c2)CCC(=O)N3CC(=O)NC(C)C)CC1`?
Tgondii IFNg: 33.2

Results for Cc1nc2c(c(NCCCN3CCCC3=O)n1)CNC2 ?
Tgondii IFNg: 0.3

How did Cc1oc(-c2ccc(NC(=O)c3ccccc3Br)cc2)nc1Cn1cccn1 do in these assays?
Tgondii IFNg: -93.7*

What do the screens show for `Cc1cccc(NC(=O)c2nnn(Cc3nc(-c4ccc(Cl)cc4)oc3C)c2C)c1C`?
Tgondii IFNg: -3.8

What do the screens show for `C=CCOC1C2CCC1N(S(=O)(=O)c1ccccc1)C2` (centres undefined)?
Tgondii IFNg: -4.2

How did CN1C(=O)CCc2cc(NS(=O)(=O)Cc3cccc(Cl)c3)ccc21 do in these assays?
Tgondii IFNg: 22.7

How did OCC1OC(n2cnc3c(NC4CCCC4)nc(Cl)nc32)C(O)C1O (centres undefined) do in these assays?
Tgondii IFNg: 2.4

Results for CC(=O)Nc1cccc(-c2cnn3cccnc23)c1 ?
Tgondii IFNg: -49.9

What do the screens show for `C[C@@H](Oc1ccc2[nH]nc(/C=C/c3cnn(CCO)c3)c2c1)c1c(Cl)cncc1Cl`?
Tgondii IFNg: -75.0*

How did CCOC(=O)Cc1ccc(NC(=O)N2CCC3(CC2)Nc2cc(F)ccc2-n2cccc23)cc1 do in these assays?
Tgondii IFNg: 112.0

How did O=C(Nc1ccc2c3c(cccc13)CC2)c1cccnc1Cl do in these assays?
Tgondii IFNg: 32.0
